Experimental data from PubChem BioAssay AID624417 (National Center for Advancing Translational Sciences (NCATS), 2012).
The whole screen tested about 410,000 compounds, of which about 6,400 (1.6%) were called active. Another 20% or so got no clear call; they are omitted. The call rests on the fitted dose curve; in most records, active means well fitted inhibition curve with a large enough effect; inconclusive means small, poorly fitted or top-dose-only effect; inactive means no such curve, though single readings can be large or run the other way. What follows is part of a selection rich in actives, with near analogues and random picks from the rest.

Biological target: Glucagon-like peptide 1 receptor (Homo sapiens) (UniProt P43220)
Assay: qHTS of GLP-1 Receptor Inverse Agonists (Inhibition Mode); further: nearly all actives have a fitted effect of over 55% in size
Details: HEK293 GLP-1R CRE-luciferase, luminescence, 24 h, GLP-1R form is constitutively active; series mostly up to 38.3 µM; activity change, negative = inhibition: at the top concentration
Summary of the method: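 qHTS in 1536-well format: reporter HEK293 cells expressing constitutive GLP-1R activity in DMEM + 10% Nu serum, 24 hr with compounds at 37 deg C, luminescence read after 12 min with detection reagent.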
On the % scale 0 is the no-effect control and ±100 the full control effect; potency means the concentration at half of the fitted maximal effect.

Sequence of Glucagon-like peptide 1 receptor (Homo sapiens) (P43220 whole entry, looked up): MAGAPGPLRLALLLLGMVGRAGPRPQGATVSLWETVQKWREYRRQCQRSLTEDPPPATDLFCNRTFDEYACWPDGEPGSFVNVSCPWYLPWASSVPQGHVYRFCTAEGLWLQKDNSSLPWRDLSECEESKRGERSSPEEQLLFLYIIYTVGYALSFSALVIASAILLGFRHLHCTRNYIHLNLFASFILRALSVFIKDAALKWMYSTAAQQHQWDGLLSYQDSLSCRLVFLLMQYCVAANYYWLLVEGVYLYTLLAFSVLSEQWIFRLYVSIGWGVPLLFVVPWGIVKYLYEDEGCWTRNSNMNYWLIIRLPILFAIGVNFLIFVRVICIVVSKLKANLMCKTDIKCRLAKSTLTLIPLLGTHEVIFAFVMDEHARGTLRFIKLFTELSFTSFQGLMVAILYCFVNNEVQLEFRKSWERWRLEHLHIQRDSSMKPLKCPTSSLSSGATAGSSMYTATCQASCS

Activity change, negative = inhibition, inactive:
Cc1ccc2nc(-c3ccccc3)c(CC3CCCCC3)n2c1 -29.8%
CCc1noc(C)c1C(=O)OCC(=O)c1ccc(NC(=O)CC(C)C)cc1 -18.9%
COCCNc1ncnc2c1ncn2[C@H]1CN(Cc2ccc(OC)cc2)C[C@@H](CO)O1 17.4%
O=C(NCCN1CCOCC1)c1ccc2c(c1)N(Cc1cccc(Cl)c1)C(=O)c1ccccc1S2(=O)=O -27.9%
CCOC(=O)/C(=N\Nc1ccccc1Cl)N(C)C1CCS(=O)(=O)C1 (stereo not given) -27.7%
C=C1C(=O)[C@]23C[C@H]1CCC2[C@@]1(C)C(C[C@@H]3O)[C@](C)(C(=O)O)CC[C@@H]1O (stereo not given in full) 17.2%
COc1ccc(NC(=O)c2c(C)oc3c2CCCC3)cc1 0%
COc1ccc(C2CC(c3cccc(OC)c3)=NN2c2ccc(S(N)(=O)=O)cc2)cc1 (stereo not given) 27.5%
Cc1cc(Br)cn2c(Cc3cccc(F)c3)c(-c3cccc(Br)c3)nc12 -29.4%
O=C(c1cccs1)N1CCN(Cc2ccc3c(c2)OCO3)CC1 -17.2%
O=C(CCNC(=O)c1ccccc1Cl)NCc1ccco1 16.7%
O=S1(=O)CCN(Cc2ccccc2)CC1 12.2%
CCCNC(=O)C1(C)CCN(C(=O)c2ccc(F)cc2Cl)C1 (stereo not given) 11.7%
CCOC(=O)[C@]12CCC=C1N(CCC1=CCCCC1)C(=O)[C@H](CC(=O)NCc1ccc(C)o1)C2 14%
Cc1ccc(OCCOc2cccc(/C=N/NC(N)=O)c2)cc1 58.1%
CCN(C(=O)Nc1cccc2ccccc12)c1ccccc1 -26.5%
Cc1cc(C(=O)N2CCCC2(C)C(=O)O)c(C)o1 (stereo not given) 25.9%
O=C1Nc2ccccc2-n2nnnc2C1N1CCN(c2cccc(C(F)(F)F)n2)CC1 (stereo not given) -22%
CCCNC(=O)c1cc(C2CCCCN2S(=O)(=O)c2cn(C)cn2)on1 (stereo not given) 14.7%
CSCCC(C(=O)NC(C)(C)C)n1c(-c2ccccc2)nc2ccccc21 (stereo not given) 11%
Cc1ccc(NC(=O)CN2C(=O)C(c3ccc(F)cc3)=NC23CCCCCC3)c(C)c1 -6.38%
CC(=O)c1nn(-c2ccccc2)c(=Nc2ccccc2)cc1C 1.43%
O=C(Nc1ccccc1N1CCCC1)c1ccc2ccccc2c1 4.76%
CCOC(=O)C1(CCOc2ccccc2)CCN(C(=O)c2cncs2)CC1 9.36%
O=C(Nc1ccc(OCCO)cc1)c1csc([C@H]2C[C@H](O)[C@@H](CO)O2)n1 14.8%
CCCCOc1ccc(CSC(=N)N)cc1[N+](=O)[O-] 0%
Cc1cc(C)n2c(Nc3c(C)cccc3C)c(CCc3ccccc3)nc2n1 -31.1%
CCOc1ccc(NC(=O)c2nc(SCC)ncc2Cl)cc1 -10.7%
CCCC(=O)N1CCC1(C)C(=O)NCc1ccc(SC)cc1 (stereo not given) 23.8%
O=C(CCN1C(=O)/C(=C/c2cccs2)SC1=S)NNC(=O)c1cccc(O)c1 -10.3% [at 7.66 µM]
CCc1nc2ccc(C(=O)NC3CCN(Cc4ccccc4)CC3)cn2c1N(CC)CCOC 9.54%
O=C(NCCCN1CCOCC1)c1cc(-c2ccc(Cl)cc2)on1 0%
COc1ccc(NC(=O)N(C)C[C@H]2Oc3ncc(C#C[C@@H](C)O)cc3C(=O)N([C@H](C)CO)C[C@H]2C)cc1 19.3%
C[C@H](CO)N1C[C@H](C)[C@@H](CN(C)S(=O)(=O)c2ccc(F)cc2)OCc2cnnn2CCCC1=O -1.3%
COc1ccc(NC(=O)CCN2CCN(CCO)CC2)cc1 1.87%
Cc1cccc(CN2CCN(C3CN(Cc4cn(Cc5ccccc5F)nn4)S(=O)(=O)C3)CC2)c1 (stereo not given) -2.68%
C[C@@H]1CN([C@@H](C)CO)C(=O)CCCn2cc(nn2)CO[C@H]1CN(C)S(=O)(=O)c1ccc(-n2cccn2)cc1 16.2%
CC1(C(=O)NS(=O)(=O)c2ccccc2)CCN1C(=O)C1CCCCC1 (stereo not given) -3.17%
CC(C)CCOc1ccc(C(=O)Nc2cc(S(=O)(=O)N3CCOCC3)ccc2N2CCOCC2)cc1 -10.7%
CO[C@@H]1CN(C)C(=O)c2cc(NC(=O)C3CC3)ccc2OC[C@H](C)N(C(=O)CN2CCOCC2)C[C@@H]1C 19.3%

Potency, active:
C=CCC[C@H](Cc1ccc(F)cc1)C(=O)OC[C@@H](NC(=O)[C@@H](CC=C)CC(=O)N[C@H](CO)Cc1ccccc1)C(C)(C)C 7.94 µM
CCn1ccnc1CN1CCCC(C(=O)c2ccc3c4c(cccc24)CC3)C1 (stereo not given) 11.2 µM
CCOCCCNCc1ccc(OCc2ccc(F)cc2)c(OC)c1 1.12 µM
CCOC(=O)C1(CCOc2ccccc2)CCN(Cc2cc(OC)cc(OC)c2)CC1 10 µM
O=C(N/N=C/c1ccc(OCc2ccccc2)cc1)c1ccc(O)cc1 2.82 µM
Cc1ccccc1C(OCC(O)CN1CCCCC1CCO)c1ccccc1 (stereo not given) 10 µM
O=C(NC1(C(F)(F)F)N=C(c2ccccc2)N(C2CCCCC2)C1=O)c1ccccc1F (stereo not given) 11.2 µM
O=C(NNc1cc(Cl)cc(Cl)c1)c1c(F)cccc1Cl 10 µM
Cc1cc(F)ccc1N1CCC(N2CCN(C)C(CCO)C2)CC1 (stereo not given) 4.47 µM
CC(C)Cc1ccc(-c2cc3nc(NCc4cccc(Cl)c4)ccn3n2)cc1 2.82 µM
